Screens deposited in PubChem by The Scripps Research Institute Molecular Screening Center.
FBW7 act – activators of human E3 ligase FBW7; normalized activity (activation), % at 26.1 µM; AID 1259310; 0.13% of 650,000 active; Q969H0; AlphaScreen FBW7–phospho-cyclin E peptide binding, activator screen; in the data active means normalized activity above about 1.9%;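 further: purified mutant Fbw7 with reduced substrate affinity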
Target sequence (Q969H0 whole entry, looked up): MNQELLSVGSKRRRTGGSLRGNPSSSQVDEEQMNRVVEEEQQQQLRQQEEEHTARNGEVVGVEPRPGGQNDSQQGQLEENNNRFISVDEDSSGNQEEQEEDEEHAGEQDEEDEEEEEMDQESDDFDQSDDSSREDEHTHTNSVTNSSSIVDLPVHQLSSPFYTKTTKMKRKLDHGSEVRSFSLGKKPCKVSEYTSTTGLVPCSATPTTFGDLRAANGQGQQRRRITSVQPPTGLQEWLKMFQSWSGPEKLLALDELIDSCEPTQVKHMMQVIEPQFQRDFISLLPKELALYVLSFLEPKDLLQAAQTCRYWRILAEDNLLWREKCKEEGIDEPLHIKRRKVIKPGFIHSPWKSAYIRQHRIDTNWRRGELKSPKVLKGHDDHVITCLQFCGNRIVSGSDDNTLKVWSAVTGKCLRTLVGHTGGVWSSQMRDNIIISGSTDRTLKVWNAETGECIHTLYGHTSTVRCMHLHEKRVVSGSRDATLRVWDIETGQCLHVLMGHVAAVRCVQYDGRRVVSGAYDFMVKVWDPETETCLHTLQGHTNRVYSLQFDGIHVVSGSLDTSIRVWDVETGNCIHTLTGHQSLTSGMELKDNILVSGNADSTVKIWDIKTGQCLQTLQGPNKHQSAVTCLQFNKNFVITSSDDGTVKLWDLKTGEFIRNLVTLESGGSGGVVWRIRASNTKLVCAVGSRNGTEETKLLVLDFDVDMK
GPR151 activ – human GPR151 activation; PathHunter beta-arrestin GPR151 cells, luminescence; activation, % at 11.2 µM; 1% of 650,000 active; AID 1508602; in the data active means activation above about 4.9%;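 further: 0% = median of compound wells and 100% = cells with positive control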
TEAD-YAP inh – TEAD-YAP interaction inhibition | HEK-TIYL cells, TEAD-Gal4/YAP UAS-luciferase luminescence | inhibition, % at 9.12 µM | 1.4% of 640,000 active | AID 1259422; in the data active means inhibition above about 32%;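 further: 0% = median of test compound wells and 100% = reference inhibitor wells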
MITF inh – inhibitors of human MITF | inhibition, % at 2.6 µM | AID 1259374 | O75030 | AlphaScreen MITF homodimerization, bead proximity signal | 0.91% of 650,000 active; in the data active means inhibition above about 50%;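 further: 0% = vehicle wells with protein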
MITF confirm – confirmation of human MITF inhibitors. AlphaScreen MITF homodimerization, biotin/His-MITF beads. shares compounds with MITF inh. 16% of 4,700 active. AID 1259372. inhibition, % at 2.6 µM;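 active means inhibition above a cutoff derived from the DMSO control wells, cut at about 28% in these data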;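 further: 0% = MITF dimer wells with DMSO only; inhibitors lower the bead chemiluminescence by keeping MITF from dimerizing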
AlphaScreen DR – counter-screen: compounds optically interfering with AlphaScreen; shares compounds with MITF inh; AlphaScreen optical interference counterscreen, cell-free; 6% of 480 active; IC50, µM; call rule not given here
AlphaScreen intf2 – AlphaScreen optical interference, counter-screen | shares compounds with MITF inh | LysRS AlphaScreen counterscreen, signal interference, triplicate | inhibition, % at 2.6 µM | 7.6% of 4,700 active;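 active means inhibition above a cutoff derived from the DMSO control wells, cut at about 30% in these data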
An asterisk follows results filed as active; nt = no result given. Compounds with a hit are over-represented: about 3.5% of the library has one in this group of screens.

SMILES	FBW7 act	GPR151 activ	TEAD-YAP inh	MITF inh	MITF confirm	AlphaScreen intf2	others
CN1CCN(CCNC(=O)c2cccc(CN(C(=O)c3nc4ccc(-c5cn[nH]c5)cc4s3)C3CC3)c2)CC1	1.6	0.0	49.7*	77.5*	71.6*	-14.3	AlphaScreen DR=>6.48
CCc1ccc(N2C(=O)NC(=O)/C(=C\c3cc(C)n(-c4cccnc4)c3C)C2=O)cc1	-0.4	-1.9	4.7	-16.7	nt	nt
COc1cc2c(cc1OC)C(COc1ccccc1OC)N(C(=O)c1ccc(C)c([N+](=O)[O-])c1)CC2 (centres undefined)	-0.1	-1.6	-4.3	3.9	nt	nt
Cc1ccc(O)c(NC(=S)NC(=O)/C=C/c2ccco2)c1	-0.2	0.1	14.8	62.0*	29.6*	29.4	AlphaScreen DR=>6.48
O=C(O)CC(NS(=O)(=O)c1cc(Cl)sc1Cl)c1ccc(F)cc1 (centres undefined)	0.1	-1.0	6.3	14.2	nt	nt
O=S(=O)(c1ccc2ccccc2c1)N1CCN(Cc2ccc(F)cc2)CC1	-0.2	0.4	10.6	53.8*	11.6	12.0
O=[N+]([O-])c1ccccc1CN1CCN(C2CCCCCC2)CC1	0.1	0.3	-0.3	74.9*	22.5	4.0
CC1CCC(N2CCN(Cc3ccccc3[N+](=O)[O-])CC2)CC1 (centres undefined)	-0.2	0.7	-3.1	69.3*	1.2	3.9
Cn1cc(-c2nc(Nc3ccc(-n4cnc(N5CCOCC5)n4)cc3)ncc2Br)cn1	-0.1	-0.5	4.2	56.8*	66.9*	2.8	AlphaScreen DR=>6.48
CCOC(=O)c1ccc(CNCc2cccc(OCc3ccccc3)c2)cc1	0.0	-0.9	-9.6	2.9	nt	nt
OCCNc1nc(Nc2cnccn2)nc2c1ncn2-c1ccsc1	-0.1	-1.7	24.8	-9.4	nt	nt
O=C(O)CC/C(=C\c1ccco1)c1nc2ccccc2s1	0.2	-1.6	-8.4	35.8	nt	nt
Clc1ccc(CN2CCN(Cc3cccnc3)CC2)cc1	-0.1	0.6	-5.2	84.4*	8.6	11.8
Cn1c(=O)c2c(ncn2Cc2ccc(C#N)cc2)n(C)c1=O	0.1	0.1	-3.1	4.8	nt	nt
C1=CCC(CN2CCN(C3CCCCCC3)CC2)CC1 (centres undefined)	0.2	1.6	4.5	76.1*	-4.3	-7.4
Cc1nc(NCc2cccnc2)c2c(C)c(C)sc2n1	0.5	-0.7	3.5	-2.9	nt	nt
CN(CC(=O)Nc1ccc(F)cc1)S(=O)(=O)c1cccc2cnccc12	0.0	-2.3	21.0	-2.4	nt	nt
CCCS(=O)(=O)N1CCN(Cc2cc(Br)ccc2OC)CC1	0.1	-0.8	18.4	54.4*	7.9	15.8
Cc1ccc(-c2[nH]ncc2CN2CCN(C)CC2)cc1	1.3	-1.5	6.2	69.0*	-11.4	-3.8
COc1ccc(C)cc1NS(=O)(=O)c1ccc2c(c1)CCC(=O)N2	0.0	-0.5	3.1	72.5*	61.8*	-3.5	AlphaScreen DR=>6.48
Cc1ccc(N=Cc2c[nH]c3ccccc23)c(O)c1	-0.1	-0.2	-31.9	14.1	nt	nt
CCC(CO)Nc1ccc2ncc(-c3ccc(OC)cc3)n2n1 (centres undefined)	0.7	-0.4	16.0	15.6	nt	nt
O=C1CCCN1CCn1cnc2c(Nc3ccc4c(c3)OCO4)nc(N3CCN(c4ccccn4)CC3)nc21	0.1	-1.0	19.4	76.2*	3.7	9.6
CC1CC(C)CN(C(=O)CSC2=Nc3ccccc3C3=NC(C(C)C)C(=O)N23)C1 (centres undefined)	-0.2	1.1	-9.6	-12.4	nt	nt
O=C(NCc1ccccn1)C1CCN(C2CCN(C(=O)C3=CCCC3)CC2)CC1	-0.1	2.6	3.7	-0.2	nt	nt
SMILES	FBW7 act	GPR151 activ	TEAD-YAP inh	MITF inh	MITF confirm	AlphaScreen intf2	others
CCSCCOC(=O)C1=C(C)NC2=C(C(=O)C(C(=O)OC)C(C)C2)C1c1cccc(OCc2ccccc2)c1 (centres undefined)	0.2	0.0	-2.3	71.1*	-18.4	-7.8
Cc1ccc(NC(=O)CCc2nnc3ccc(N4CCC(C(N)=O)CC4)nn23)cc1	-0.1	0.4	-2.6	5.3	nt	nt
CCNC(=O)[C@@H]1C[C@H](NCc2cccc3ccccc23)CN1Cc1cccc(OC)c1OC	-0.1	0.4	2.4	6.8	nt	nt
C=CCc1cc(C)ccc1OCCCN1CC(C)OC(C)C1 (centres undefined)	0.3	-0.7	-15.0	53.4*	2.1	-1.0
COc1ccc(N(C(=O)c2ccccc2OC)S(=O)(=O)c2ccc(C)cc2)cc1	-0.1	-0.3	8.8	-9.6	nt	nt
Cn1c(-c2cccc([N+](=O)[O-])c2)cnc1NCc1cccc(F)c1	-0.1	0.1	-10.7	52.4*	-7.6	-7.7
CCOC(=O)c1c(N)nn2c3ccccc3n(C)c12	0.0	0.9	-24.4	63.8*	10.6	17.7
CCCN1CCCc2cc(CCNS(C)(=O)=O)ccc21	-0.1	-1.5	-1.1	50.6*	-9.3	-0.9
Cc1nc(SCC(=O)NCC2CCCCC2)nc(C)c1C	0.0	0.5	-2.2	-1.3	nt	nt
O=C(C1CC1)N1CCN(c2ccc(-c3ccccn3)nn2)CC1	-1.5	-5.7	-14.9	121.8*	111.9*	100.6*
Cc1ccc(C(=O)Oc2coc(CSc3nc(C)cc(C)n3)cc2=O)cc1	0.1	-2.5	-1.0	55.5*	11.6	15.3
COC1(OC)N=C(N)C2(C#N)C(c3ccc4c(c3)OCO4)C12C#N (centres undefined)	-0.2	1.5	5.6	48.0	nt	nt
Cc1cc(Cl)cc(Cl)c1OCCOCCNCCN	-0.2	0.0	12.9	64.6*	-0.5	8.6
Nc1c(C(=O)Nc2ccc(F)cc2)sc2nc(-c3ccc4c(c3)OCO4)ccc12	0.3	0.4	-12.6	-14.9	nt	nt
COCCN(Cc1c(C(=O)N2CCN(C3CCCCC3)CC2)nc2ccccn12)C(C)C	-0.2	-0.1	-0.7	2.4	nt	nt
O=C(Nc1ccccc1Cl)c1ccc([N+](=O)[O-])cc1Cl	-0.1	1.0	0.3	9.4	nt	nt
COc1cccc(C(=O)N2CCN(Cc3ccccc3OC)CC2)c1	-0.2	-0.6	-4.5	0.2	nt	nt
O=[N+]([O-])c1ccccc1OCCNC1CCCC1	0.2	-1.5	1.9	52.0*	-4.3	3.3
O=c1[nH]cc(S(=O)(=O)O)c2ccccc12	0.8	0.7	1.1	65.0*	-4.2	0.5
Cc1cccc(N2CCN(C(=O)c3cc(S(=O)(=O)N4CCOCC4)cn3C)CC2)c1C	0.1	1.1	4.6	-5.9	nt	nt
CCCCC(CC)CNCC(O)COCc1ccc(OC)c(OC)c1 (centres undefined)	0.2	-0.9	4.2	65.4*	21.4	26.9
CCOc1ccc(C2Oc3c(cccc3OC)C=C2[N+](=O)[O-])cc1OCC (centres undefined)	0.0	-0.5	21.1	10.8	nt	nt
N#CC1=C(N)OC(c2ccccc2)=C(n2cnc([N+](=O)[O-])n2)C1c1ccccc1 (centres undefined)	0.0	1.8	3.3	-7.4	nt	nt
O=C(c1cc(-c2cccc(O)c2)on1)N1CCCCCC1	0.0	-0.5	31.1	-7.8	nt	nt
CCC(=O)c1ccccc1OCCCCn1cncn1	-0.4	0.2	1.8	73.6*	8.8	19.5
Cc1cc(C)nc(SCc2cc(=O)c(OC(=O)C3(c4ccc(Cl)cc4)CCCC3)co2)n1	-0.1	-1.1	-0.4	102.1*	3.1	-6.8
COc1ccc(-c2csc(N3N=C(C)C(N=Nc4ccc(C(N)=O)cc4)C3=O)n2)cc1 (centres undefined)	-0.1	-0.5	0.1	-0.3	nt	nt
COCCNc1ccc2ncc(-c3cccc(C(F)(F)F)c3)n2n1	0.1	0.3	5.0	64.7*	6.4	15.3
